Assay outcomes from PubChem.
Shown are actives, neighbours in structure and some others; about 4.1% of the full set was active somewhere.
ssDAF-12 act – activators of S. stercoralis DAF-12 nuclear receptor; HEK293 ssDAF-12/GRIP1 lit1-tk-luc reporter, luminescence; % of 3 µM dafachronic acid response; AID 652126; activation, % at 6.8 µM; 370,000 tested, 1% active;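 active means activation above the mean over all tested compounds plus 3 SD, cut at about 0.9% in these data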;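 further: 0% = DMSO-only wells and 100% = 3 µM delta7-dafachronic acid wells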
hcDAF-12 act – H. contortus DAF-12 activation, primary screen; 370,000 tested, 1.4% active; activation, % at 6.8 µM; HEK293 hcDAF-12 lit1-tk-luc reporter, luminescence; 0% DMSO, 100% Δ7-dafachronic acid;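 active means activation above the mean of all tested compounds plus 3 SD, cut at about 5.5% in these data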;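 further: 100% = response to 3 µM Δ7-dafachronic acid high control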
DAX1 inh-1 – inhibits human nuclear receptor DAX1; P51843; HEK293 Gal4-DAX1 luciferase reporter, luminescence; inhibition, % at 6.75 µM; 340,000 tested, 0.99% active; AID 504766;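 active means inhibition above the mean over all tested compounds plus 3 SD, cut at about 4.2% in these data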;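 further: 0% = DAX1-transfected cells with DMSO and 100% = empty-vector control cells with DMSO; inhibition shows as a rise in luminescence from relieved DAX1 repression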
hgDAF12 agonist – hgDAF-12 agonism, primary luciferase screen; HEK293 GAL4-hgDAF12 UAS-luciferase reporter, agonist luminescence; normalized to butyrate control; activation, % at 6.8 µM; 370,000 tested, 1.8% active;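 active means activation above a cutoff set at the mean of all screened compounds plus 3 SD, cut at about 10% in these data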;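 further: 0% = DMSO wells and 100% = sodium butyrate wells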
DAX1 inh-2 – DAX1 (NR0B1) inhibition, primary screen; 370,000 tested, 1.1% active; HEK293T StAR-luciferase reporter, SF-1/DAX-1 repression relief; inhibition, % at 6.8 µM;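 active means inhibition above the mean over all tested compounds plus 3 SD, cut at about 3.6% in these data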;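 further: 0% = DAX-1 cells with DMSO and 100% = cells lacking DAX-1 with DMSO; higher inhibition means more luminescence from relief of DAX-1 repression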
DAX1 inh confirm – confirmation of human DAX1 (NR0B1) inhibitors. shares compounds with DAX1 inh-2. HEK293T StAR-promoter luciferase reporter, SF-1/DAX-1 repression. inhibition, % at 6.8 µM. 2,400 tested, 87% active;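 active means inhibition above the average of every tested compound plus 3 SD, cut at about 3.8% in these data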;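 further: 0% = DAX-1 cells with DMSO and 100% = no DAX-1 control cells with DMSO; active compounds raise luminescence by relieving repression of the StAR reporter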
Target sequence (P51843 whole entry, looked up): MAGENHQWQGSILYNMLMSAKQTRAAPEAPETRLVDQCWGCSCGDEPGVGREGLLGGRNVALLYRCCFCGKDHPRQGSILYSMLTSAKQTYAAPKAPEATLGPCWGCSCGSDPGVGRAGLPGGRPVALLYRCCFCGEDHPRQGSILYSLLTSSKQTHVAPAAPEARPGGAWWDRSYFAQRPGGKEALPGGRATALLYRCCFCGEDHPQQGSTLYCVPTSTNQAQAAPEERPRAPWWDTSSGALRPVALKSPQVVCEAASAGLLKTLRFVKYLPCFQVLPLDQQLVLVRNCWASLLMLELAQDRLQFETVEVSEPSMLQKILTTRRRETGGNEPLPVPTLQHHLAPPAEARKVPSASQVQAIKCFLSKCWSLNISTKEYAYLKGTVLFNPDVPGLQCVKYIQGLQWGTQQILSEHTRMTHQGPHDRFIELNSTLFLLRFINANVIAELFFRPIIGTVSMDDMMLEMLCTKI
SF1 mutant ctr – nonselective inhibitor or artifact in SF-1 mutant DAX1 counter-screen; shares compounds with DAX1 inh-2; HEK293 StAR-luciferase, SF-1 AF2 mutant, luminescence; inhibition, % at 6.8 µM; 2,400 tested, 78% active;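 active means inhibition above the mean of all tested compounds plus 3 SD, cut at about 3% in these data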;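 further: 0% = DAX-1 transfected cells with DMSO and 100% = cells without DAX-1 with DMSO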
LXRb hcDAF ctr – activates human LXR-beta, counter-screen for hcDAF-12 agonists; shares compounds with hcDAF-12 act; HEK293 Gal4-LXR tk-luc reporter, luminescence, 24 h; normalized: DMSO 0%, positive control 100%; activation, % at 6.8 µM; 3,400 tested, under 10 active;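 active means mean percent activation of the reporter above a cutoff set as the average over tested compounds plus their standard deviation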
hcDAF12 conf – hcDAF-12 agonism, confirmation assay | shares compounds with hcDAF-12 act | HEK293 hcDAF-12 lit1-tk-luc reporter, luminescence; % of Δ7-dafachronic acid response | activation, % at 6.8 µM | 3,400 tested, 61% active | AID 743032;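 active means mean activation across triplicate tests above the threshold derived from the earlier primary screen, cut at about 5.5% in these data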;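 further: 0% = DMSO only wells and 100% = 3 µM Δ7-dafachronic acid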
* hit, by the source's call.

Screening c1ccc(-c2noc(-c3cccc4ccccc34)n2)nc1 returned ssDAF-12 act 3.0*, hcDAF-12 act 18*, DAX1 inh-1 -1, hgDAF12 agonist 13*, DAX1 inh-2 5.5*, DAX1 inh confirm 12*, SF1 mutant ctr 4.6*, LXRb hcDAF ctr 2 and hcDAF12 conf 20*.
For Cc1ccc(NC(=O)COC(=O)c2ccc3ncsc3c2)c(C)c1 the results were ssDAF-12 act -2, hcDAF-12 act -2, DAX1 inh-1 0, hgDAF12 agonist -3 and DAX1 inh-2 -1.
`O=c1oc2ccccc2cc1-c1nc2c(s1)CCCC2` gave ssDAF-12 act 1, hcDAF-12 act 10*, DAX1 inh-1 0, hgDAF12 agonist 12*, DAX1 inh-2 5.0*, DAX1 inh confirm 5.2*, SF1 mutant ctr -1, LXRb hcDAF ctr 1 and hcDAF12 conf 14*.
Screening COc1cc(N2CCOCC2)ncn1 returned ssDAF-12 act 0, hcDAF-12 act 0, DAX1 inh-1 4.8*, hgDAF12 agonist 1 and DAX1 inh-2 0.
COc1ccc(Nc2nnc(SCC(=O)c3cc4ccccc4o3)s2)cc1 was read as ssDAF-12 act 2.0*, hcDAF-12 act 10*, DAX1 inh-1 4, hgDAF12 agonist 6, DAX1 inh-2 2, LXRb hcDAF ctr 0 and hcDAF12 conf 5.
CCc1ccc(/C=C\C(=O)N2CCCC2)cc1 was read as ssDAF-12 act -2, hcDAF-12 act 1, DAX1 inh-1 1, hgDAF12 agonist 4 and DAX1 inh-2 0.
Screening C/C(=N\NC(=O)c1cccs1)c1c(O)cc(C)oc1=O returned ssDAF-12 act 1.1*, hcDAF-12 act 6.6*, DAX1 inh-1 4.7*, hgDAF12 agonist 12*, DAX1 inh-2 6.9*, DAX1 inh confirm 1, SF1 mutant ctr 2, LXRb hcDAF ctr 0 and hcDAF12 conf 1.
c1ccc(-c2cn3c(n2)-c2ccccc2C3)cc1 was read as ssDAF-12 act 3.8*, hcDAF-12 act 21*, DAX1 inh-1 -3, hgDAF12 agonist 15*, DAX1 inh-2 5.7*, DAX1 inh confirm 11*, SF1 mutant ctr 5.8*, LXRb hcDAF ctr 1 and hcDAF12 conf 22*.
CCCc1ccc2oc(C(=O)NCc3nnc(C)o3)c(C)c2c1 was read as ssDAF-12 act 0, hcDAF-12 act 6.2*, DAX1 inh-1 1, hgDAF12 agonist 12*, DAX1 inh-2 5.1*, DAX1 inh confirm 7.3* and SF1 mutant ctr 5.1*.
O=C1NC[C@H](Cc2ccccc2)N(CC2CCN(CCCC3CCCC3)CC2)C1=O was read as ssDAF-12 act -1, hcDAF-12 act -1, DAX1 inh-1 0, hgDAF12 agonist 4, DAX1 inh-2 5.5*, DAX1 inh confirm 1 and SF1 mutant ctr 1.
COc1cc([C@@H]2c3cc4c(cc3[C@H](O)[C@H]3COC(=O)[C@H]23)OCO4)cc(OC)c1OC was read as ssDAF-12 act 0, hcDAF-12 act 0, DAX1 inh-1 0, hgDAF12 agonist -4, DAX1 inh-2 12*, DAX1 inh confirm 15* and SF1 mutant ctr -5.
`Cc1ccc(NC(=O)C2C3CCCCC32)cc1[N+](=O)[O-]` (stereo not drawn) gave ssDAF-12 act -1, hcDAF-12 act 3, DAX1 inh-1 3, hgDAF12 agonist 6 and DAX1 inh-2 0.
CCOC(=O)c1sc(=S)n(-c2ccccc2)c1N(C(C)=O)C(C)=O was read as ssDAF-12 act -1, hcDAF-12 act -1, DAX1 inh-1 0, hgDAF12 agonist 3 and DAX1 inh-2 0.
COc1ccc(CNC(=O)CN(C)S(=O)(=O)c2ccc(Br)s2)cc1 was read as ssDAF-12 act -1, hcDAF-12 act -3, DAX1 inh-1 -1, hgDAF12 agonist 0 and DAX1 inh-2 0.
`O=C(N[C@H](C(=O)N1CCC[C@H]1C(=O)NCc1ccccc1)c1ccccc1)c1ccc(Cl)cc1Cl` gave ssDAF-12 act -1, hcDAF-12 act -1, hgDAF12 agonist -1 and DAX1 inh-2 0.
Screening Cc1nn(-c2ccccc2)c(C)c1C(=O)OCC(=O)Nc1ccccc1F returned ssDAF-12 act 0, hcDAF-12 act 2, DAX1 inh-1 1, hgDAF12 agonist 10, DAX1 inh-2 7.4*, DAX1 inh confirm 7.0* and SF1 mutant ctr 3.6*.
Screening Cc1ccc(Cn2cc(CN3CC(N4CCN(C5CCN(C)CC5)CC4)CS3(=O)=O)nn2)cc1 (stereo not drawn) returned ssDAF-12 act -1, hcDAF-12 act 0, hgDAF12 agonist -2, DAX1 inh-2 4.7*, DAX1 inh confirm 3 and SF1 mutant ctr 4.1*.
COc1cccc(CNC(=O)CN2CCCc3ccccc32)c1OC was read as ssDAF-12 act -1, hcDAF-12 act 0, hgDAF12 agonist 2 and DAX1 inh-2 -1.
`O=C(Nc1nc2ccccc2[nH]1)c1ccc(F)cc1` gave ssDAF-12 act 1.2*, hcDAF-12 act 8.0*, DAX1 inh-1 -2, hgDAF12 agonist 13*, DAX1 inh-2 5.3*, DAX1 inh confirm 14*, SF1 mutant ctr 8.9*, LXRb hcDAF ctr 1 and hcDAF12 conf 5.
COc1ccccc1NC(CC(=O)c1ccccc1)C(=O)OCC(=O)c1ccc(C)c(C)c1 (stereo not drawn) was read as ssDAF-12 act 3.3*, hcDAF-12 act 17*, DAX1 inh-1 3, hgDAF12 agonist 22*, DAX1 inh-2 7.8*, DAX1 inh confirm 21*, SF1 mutant ctr 8.1*, LXRb hcDAF ctr 1 and hcDAF12 conf 12*.
